Screening data as filed in PubChem.
Giardia kill – Giardia lamblia killing. Giardia lamblia trophozoite viability. activity change, % at 7.66 µM, hits read low. hit rate 0.15% among 340,000. AID 540267; in the data active = activity change below about -80%; inconclusive = between about -30% and that limit;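 note: parasites exposed to compound for two days anaerobically before the ATP read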
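Giardia lamblia trophozoites (100 cells/well) were incubated with compounds for 48 h at 37 deg C under anaerobic conditions. Viability was read as ATP content by one-step luminescence after 15-30 min at room temperature.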
HT1080-NT tox – kills 2HG-producing HT-1080-NT fibrosarcoma cells. HT-1080-NT fibrosarcoma viability, CellTiter-Glo ATP luminescence, 48 h. Potency, µM (doses to about 46.1 µM), most hits filed as cytotoxic. hit rate 1.6% among 360,000. AID 686970;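 note: NT is the 2HG producing partner of a matched IDH1 knockdown line; nearly all actives have a fitted effect of over 55% in size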
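Compounds were tested in concentration-response format on HT-1080-NT cells for 48 hours at 37 degrees C. Cell viability came from CellTiter-Glo luminescence; curves were classified by r2, response magnitude and activity.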
IL-1B inflam inh – inflammasome signaling inhibition, IL-1 beta readout; THP-1 LPS/ATP IL-1B secretion, AlphaLISA, 16 h; stronger effect = lower value; activity change, % at 57.5 µM; hit rate 4.7% among 360,000; AID 743279; in the data active = activity change below about -50%; inconclusive = mostly about -30% to -49%
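THP-1 cells pretreated 1 hr with compounds (up to 57.5 uM final), then stimulated with LPS (250 ng/mL final) plus ATP (1.25 mM final); secreted IL-1B measured by AlphaLISA after 16 hr, decreased signal indicating inhibition.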
HepG2 viability – counter-screen for TGF-b inhibitors: cytotoxicity in HepG2 cells. HepG2 CAGA-GFP viability, ATP luminescence, 18 h. Potency, µM (titrated, usually from 46.1 µM), usual class: cytotoxic. hit rate 0.76% among 410,000. AID 588856
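CellTiter-Glo luminescence gave cytotoxicity after 18 hours at 37 degrees C. The cells were HepG2 CAGA-GFP in 1% FBS DMEM, stimulated with 500 pg/mL TGF-beta after compound addition. %Activity was normalised to no-cell wells (complete cell-killing) and DMSO (no toxicity), and curves were fitted and classified.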
TGFb inhibitor – inhibitors of TGF-b signaling | hit rate 1.2% among 410,000 | Potency, µM (highest dose often 46.1 µM), hits mostly inhibitors | HepG2 CAGA-GFP TGF-b/SMAD3 reporter, GFP fluorescence, 18 h; TGF-beta stimulated, 500 pg/mL final; note: nearly all actives have a fitted effect of over 65% in size
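TGF-beta reporter screen: HEPG2 CAGA-GFP, 1% FBS, 500 pg/mL TGF-beta final, 18 h; per-cell GFP summed per well; curves fitted and categorized by class.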
HT1080 IDH1KD tx – toxicity to HT-1080 IDH1 knockdown cells (counter line) | hit rate 2% among 360,000 | Potency, µM (series often up to 46.1 µM), actives largely listed as cytotoxic | HT-1080 IDH1 knockdown viability, ATP luminescence, 48 h
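Luminescent ATP read-out (CellTiter-Glo, 10 min at room temperature) after 48 h compound exposure at 37 °C gave viability of IDH1-knockdown HT-1080 cells. Activity was normalised to DMSO and cell-free wells, then fitted as concentration-response curves.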
Numbers stand for hits; n = inactive; u = inconclusive; x = not tested or not shown; ! = a repeat was not active. Only some compounds are listed: those with a hit (about 6.5% of all), similar ones and a draw of the others. Unless noted, calls come from the whole dose curve; as a rule, active = well fitted curve in the direction sought with a large enough effect; inconclusive = small, poorly fitted or top-dose-only effect, or another doubt; inactive = no such curve, though single readings can be large; an effect the other way counts as inactive or inconclusive.

SMILES | Giardia kill | HT1080-NT tox | IL-1B inflam inh | HepG2 viability | TGFb inhibitor | HT1080 IDH1KD tx
OC(c1cc(-c2ccc(Cl)cc2)nc2ccccc12)C1CCCCN1 (stereo unspecified) | n | u | -78 | n | n | n
O=C(CCCn1c(SCc2cccc(F)c2)nc2ccccc2c1=O)NCC1CCCO1 (stereo unspecified) | n | n | -79 | n | n | n
COc1cc(C(C)=O)ccc1OCC(O)CN1CCN(c2ccccc2)CC1 (stereo unspecified) | n | n | n | n | n | n
CCOc1cc(/C=N/n2cnnc2)ccc1O | n | n | n | n | n | n
CC(=O)Nc1ccc(OC(=O)c2ccc(Br)c([N+](=O)[O-])c2)cc1 | n | n | -147.0 | n | n | u
Cc1ccc(S(=O)(=O)N2CCOCC2)cc1C(=O)Nc1ccc(N2CCCCCC2)cc1 | n | n | -52.9 | n | u | u
OCC1=C[C@@H](O)C2C=CO[C@@H](O[C@@H]3O[C@H](CO)[C@@H](O)[C@H](O)[C@H]3O)C12 (stereo partly specified) | n | n | n | n | n | n
CN(Cc1ccc(OC(F)F)cc1)C(=O)c1cccc(S(=O)(=O)N2CCN(Cc3ccccc3)CC2)c1 | n | n | -60 | n | 10µM | n
COc1ccccc1N1CCN(C2=Nc3cccc4cccc2c34)CC1 | n | u | -56 | n | n | 13µM
CCOC(=O)Nc1nc(-c2ccccc2)c(C(=O)c2ccccc2)s1 | n | 0.581µM | n | n | u | 0.581µM
COc1cc(-c2coc3c(C(=O)NCc4ccc(N(C)C)cc4)cccc23)ccc1O | x | u | -53.1 | n | n | u
Cc1cc(C(=O)COC(=O)C(C)NC(N)=O)c(C)n1Cc1ccco1 (stereo unspecified) | n | n | -103 | n | n | n
CCN(Cc1ccccc1)S(=O)(=O)c1ccc(C(=O)N(CCCN(C)C)c2nc3cc4c(cc3s2)OCO4)cc1 | n | u | -73.4 | 12.6µM | 15.8µM | u
Cc1cc(C)c(C)c(S(=O)(=O)NC2CCN(Cc3ccccc3)CC2)c1C | n | u | -73 | n | u | 16µM
Cc1ccc(C(=O)N/N=C/c2ccc3c(c2)OCO3)o1 | n | n | n | n | n | u
COc1ccc(N(CC(=O)N2CCc3ccccc32)S(=O)(=O)c2c(C)nn(C)c2C)cc1 | n | n | n | n | n | n
COCCN(C(=O)COC(=O)/C=C/c1ccc2ccccc2n1)c1c(N)n(Cc2ccccc2)c(=O)[nH]c1=O | n | n | n | n | n | u
CCn1c(=O)c(C(=O)CN2CCCc3ccccc32)c(N)n(Cc2ccccc2)c1=O | n | n | n | n | 11.2µM! | n
CN(CCNC(=O)c1ccc(CS(=O)(=O)c2ccc(Br)cc2)o1)CCc1ccccc1 | n | n | u | n | n | n
COc1cc(S(=O)(=O)NC2CCSc3ccccc32)ccc1NC(C)=O (stereo unspecified) | n | n | n | n | n | n
Cc1nnc(SCC(=O)Nc2nonc2C)s1 | n | n | n | n | n | n
Cc1csc(SCC(=O)Nc2ccc(S(=O)(=O)N3CCCC3)cc2)n1 | n | n | n | n | n | n
O=C(N/N=C/c1ccc2c(c1)OCO2)c1ccc(NS(=O)(=O)c2cccs2)cc1 | n | n | -60.2 | n | n | u
O=C(CC1NCCc2ccccc21)Nc1ccc(Oc2ccccc2)cc1 (stereo unspecified) | n | u | -153.0 | n | n | u
Cc1ccc(NC(=S)/C(C#N)=C2/Nc3ccccc3S2)cc1 | x | u | n | n | 20µM | n
SMILES | Giardia kill | HT1080-NT tox | IL-1B inflam inh | HepG2 viability | TGFb inhibitor | HT1080 IDH1KD tx
CCCCNCCCOc1cc(Cl)ccc1Cl | n | u | u | n | u | n
CCOc1ccc(CN2C(=O)c3ccccc3C2C(=O)NCC2CCCO2)cc1 (stereo unspecified) | n | n | n | n | n | n
Cc1ccc2[nH]cc(C(c3ccccc3)c3ccc(Cl)s3)c2c1 (stereo unspecified) | x | x | x | 11µM | u | x
Cc1ccccc1C(c1ncccc1C)N(C)C(=O)C1CCN(CCOc2ccc(Cl)cc2Cl)CC1 (stereo unspecified) | x | u | u | n | u | 23.1µM
COc1ccccc1N1CCN(Cc2cc3c(cc2O)OCO3)CC1 | n | n | n | n | n | n
CCOC(=O)c1c(S(=O)(=O)NCC(=O)Nc2cccc(SC)c2)c(C)n(C)c1C | x | x | x | n | n | x
COc1ccc(OCCC(=O)OCC(=O)Nc2ccc(S(=O)(=O)N3CCOCC3)cc2)cc1 | n | n | -65 | n | n | n
Cc1nnc(SCC(=O)c2c(N)n(C)c(=O)n(C)c2=O)n1Cc1ccccc1 | n | n | -54 | n | n | n
O=C(c1ccco1)N(Cc1ccco1)c1ccc(O)cc1 | n | n | -106 | n | n | n
COc1ccc(-c2ccc([C@H]3[C@@H]4C=CCC[C@@]4(C)C(=O)N3Cc3ccccc3)c(F)c2)cc1 | n | u | n | n | n | u
CCCc1cc2c(cc1NC(=O)c1ccccc1F)OCO2 | n | n | n | n | n | n
CCOP(=O)(OCC)C(Nc1ccccc1)c1ccco1 (stereo unspecified) | n | n | n | n | n | n
Cc1ccc(N/C(N)=N/c2nc(C)cc(C)n2)cc1 | n | n | n | n | n | n
